# According to PubChem BioAssay (NCI):
# Several values for one entry are separate records, joined by “and”; a condition that tells them apart may be missing. Equal values may be shown once. Compounds without any hit were thinned out: in the full panel of roughly 83,000, 20% have a hit.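 96-well plates, one dose, 48 hours. Percent growth reported; active if below 10.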 Activity calls are given as the source filed them.
# Legend:
# Experiment in all cases: NCI-60 one-dose screen, 48 h (100 = growth as untreated, 0 = no growth, -100 = all killed)
# DU-145 prostate = system: DU-145 prostate
# K-562 leukemia = system: K-562 leukemia
# MALME-3M melanoma = system: MALME-3M melanoma
# MDA-MB-231 breast = system: MDA-MB-231 breast
# RXF 393 renal = system: RXF 393 renal
# SF-268 CNS = system: SF-268 CNS
# SF-295 CNS = system: SF-295 CNS
# SF-539 CNS = system: SF-539 CNS
# UACC-257 melanoma = system: UACC-257 melanoma
# M14 melanoma = system: M14 melanoma
smiles,measurement,setting,value
COc1cc(C(=O)c2ccc3c(c2)OCO3)cc(OC)c1OC,growth,DU-145 prostate; 10 µM unless noted,10.4% (inactive) and 27.7% (inactive)
same,growth,K-562 leukemia; 10 µM unless noted,10.7% (inactive)
same,growth,MALME-3M melanoma; 10 µM unless noted,14.5% (inactive) and 34.1% (inactive)
same,growth,MDA-MB-231 breast; 10 µM unless noted,53.2% (inactive) and 47.4% (inactive)
same,growth,RXF 393 renal; 10 µM unless noted,28.3% (inactive) and 4.22% (active)
same,growth,SF-268 CNS; 10 µM unless noted,37.3% (inactive) and 40.6% (inactive)
same,growth,SF-295 CNS; 10 µM unless noted,9.91% (active) and 9.21% (active)
same,growth,SF-539 CNS; 10 µM unless noted,18.4% (inactive) and -1.47% (active)
same,growth,UACC-257 melanoma; 10 µM unless noted,18.6% (inactive) and 49.4% (inactive)
CCOC(=O)c1c(C)oc(C)c(C(=O)OCC)c1=O,growth,DU-145 prostate; 10 µM unless noted,118% (inactive) and 110% (inactive)
same,growth,K-562 leukemia; 10 µM unless noted,102% (inactive) and 87% (inactive)
same,growth,MALME-3M melanoma; 10 µM unless noted,133% (inactive) and 100% (inactive)
same,growth,MDA-MB-231 breast; 10 µM unless noted,109% (inactive) and 108% (inactive)
same,growth,RXF 393 renal; 10 µM unless noted,104% (inactive) and 117% (inactive)
same,growth,SF-268 CNS; 10 µM unless noted,102% (inactive) and 104% (inactive)
same,growth,SF-295 CNS; 10 µM unless noted,133% (inactive) and 105% (inactive)
same,growth,SF-539 CNS; 10 µM unless noted,102% (inactive) and 92.8% (inactive)
same,growth,UACC-257 melanoma; 10 µM unless noted,102% (inactive) and 107% (inactive)
O=C1c2c(O)cc(O)cc2OC(c2ccc(O)c(O)c2)C1O (centres undefined),growth,DU-145 prostate; 10 µM unless noted,132% (inactive)
same,growth,K-562 leukemia; 10 µM unless noted,104% (inactive)
same,growth,MALME-3M melanoma; 10 µM unless noted,118% (inactive)
same,growth,MDA-MB-231 breast; 10 µM unless noted,106% (inactive)
same,growth,RXF 393 renal; 10 µM unless noted,124% (inactive)
same,growth,SF-268 CNS; 10 µM unless noted,111% (inactive)
same,growth,SF-295 CNS; 10 µM unless noted,119% (inactive)
same,growth,SF-539 CNS; 10 µM unless noted,107% (inactive)
same,growth,UACC-257 melanoma; 10 µM unless noted,107% (inactive)
O=S1(=O)CC(Br)C(Br)C1 (centres undefined),growth,DU-145 prostate; 10 µM unless noted,72.3% (inactive) and 129% (inactive)
same,growth,K-562 leukemia; 10 µM unless noted,47% (inactive) and 69.7% (inactive)
same,growth,MALME-3M melanoma; 10 µM unless noted,19.9% (inactive) and 53.1% (inactive)
same,growth,MDA-MB-231 breast; 10 µM unless noted,88% (inactive) and 103% (inactive)
same,growth,RXF 393 renal; 10 µM unless noted,40.1% (inactive) and 67.5% (inactive)
same,growth,SF-268 CNS; 10 µM unless noted,109% (inactive) and 129% (inactive)
same,growth,SF-295 CNS; 10 µM unless noted,111% (inactive) and 99.8% (inactive)
same,growth,SF-539 CNS; 10 µM unless noted,97.6% (inactive) and 99.1% (inactive)
same,growth,UACC-257 melanoma; 10 µM unless noted,71.5% (inactive) and 64.7% (inactive)
CC(C)Cc1ccc(C(C)C(=O)NCc2ccc(Cn3c(=O)sn(CCCI)c3=O)cc2)cc1 (centres undefined),growth,DU-145 prostate; 10 µM unless noted,94% (inactive) and -88.2% (active)
same,growth,K-562 leukemia; 10 µM unless noted,3.55% (active)
same,growth,MALME-3M melanoma; 10 µM unless noted,92.4% (inactive) and -74.4% (active)
same,growth,MDA-MB-231 breast; 10 µM unless noted,92.1% (inactive) and -62% (active)
same,growth,RXF 393 renal; 10 µM unless noted,-94.8% (active)
same,growth,SF-268 CNS; 10 µM unless noted,91% (inactive) and -64.5% (active)
same,growth,SF-295 CNS; 10 µM unless noted,96.1% (inactive) and 35.9% (inactive)
same,growth,SF-539 CNS; 10 µM unless noted,88.7% (inactive) and -96.6% (active)
same,growth,UACC-257 melanoma; 10 µM unless noted,77.8% (inactive) and -19.9% (active)
CCCCCCCCCCCCCCCc1cc(O)ccc1N,growth,DU-145 prostate; 10 µM unless noted,96.6% (inactive) and 107% (inactive)
same,growth,K-562 leukemia; 10 µM unless noted,55.8% (inactive)
same,growth,MALME-3M melanoma; 10 µM unless noted,106% (inactive) and 78.2% (inactive)
same,growth,MDA-MB-231 breast; 10 µM unless noted,59.4% (inactive) and 71.5% (inactive)
same,growth,RXF 393 renal; 10 µM unless noted,94.7% (inactive)
same,growth,SF-268 CNS; 10 µM unless noted,77% (inactive) and 36.7% (inactive)
same,growth,SF-295 CNS; 10 µM unless noted,41.3% (inactive) and 49.7% (inactive)
same,growth,SF-539 CNS; 10 µM unless noted,-40.5% (active) and -83.9% (active)
same,growth,UACC-257 melanoma; 10 µM unless noted,87.4% (inactive) and 71.4% (inactive)
CC1(C)OB(c2ccc(Cn3cc(F)c(=O)[nH]c3=O)cc2)OC1(C)C,growth,DU-145 prostate; 10 µM,113% (inactive)
same,growth,DU-145 prostate; 50 µM,84% (inactive)
same,growth,K-562 leukemia; 10 µM,110% (inactive)
same,growth,K-562 leukemia; 50 µM,29.7% (inactive)
same,growth,MALME-3M melanoma; 10 µM,97.2% (inactive)
same,growth,MALME-3M melanoma; 50 µM,44.7% (inactive)
same,growth,MDA-MB-231 breast; 10 µM,124% (inactive)
same,growth,MDA-MB-231 breast; 50 µM,86.1% (inactive)
same,growth,RXF 393 renal; 10 µM,99.7% (inactive)
same,growth,RXF 393 renal; 50 µM,59.9% (inactive)
same,growth,SF-268 CNS; 10 µM,94.7% (inactive)
same,growth,SF-268 CNS; 50 µM,68.7% (inactive)
same,growth,SF-295 CNS; 10 µM,102% (inactive)
same,growth,SF-295 CNS; 50 µM,85.5% (inactive)
same,growth,SF-539 CNS; 10 µM,101% (inactive)
same,growth,SF-539 CNS; 50 µM,61.4% (inactive)
same,growth,UACC-257 melanoma; 10 µM,103% (inactive)
same,growth,UACC-257 melanoma; 50 µM,67.3% (inactive)
same,growth,M14 melanoma; 10 µM,103% (inactive)
same,growth,M14 melanoma; 50 µM,44.9% (inactive)
